Screening data (PubChem BioAssay)
HepG2 viability – counter-screen for TGF-b inhibitors: cytotoxicity in HepG2 cells. HepG2 CAGA-GFP viability, ATP luminescence, 18 h. Potency, µM (highest dose often 46.1 µM), inactives show at the top dose activity change, negative = cytotoxicity, most hits filed as cytotoxic. 0.76% of 410,000 active; further: potency means the concentration at half of the fitted maximal effect
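CellTiter-Glo luminescence gave cytotoxicity after 18 hours at 37 degrees C. The cells were HepG2 CAGA-GFP in 1% FBS DMEM, stimulated with 500 pg/mL TGF-beta after compound addition. %Activity was normalised to no-cell wells (complete cell-killing) and DMSO (no toxicity), and curves were fitted and classified.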
TDP1 cell CPT – DT40-hTDP1 cell growth loss with CPT; 12% of 420,000 active; AID 686979; Potency, µM (top dose mostly 46.2 µM), for inactives: top-dose activity change, negative = growth inhibition, usual class: inhibitors; chicken DT40 Tdp1-/-;hTDP1 cells + 20 nM CPT, ATP luminescence, 48 h; further: potency means the concentration at half of the fitted maximal effect; on the % scale 0 is the no-effect control and ±100 the full control effect; nearly all actives have a fitted effect of over 55% in size
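Cell growth measured by CellTiter-Glo luminescence after a minimum 48 h, 37 C compound exposure with 20 nM CPT in Tdp1-knockout DT40 cells stably expressing hTDP1, seeded 400/well; qHTS titration format.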
TDP1 inh – TDP1 (human) enzyme inhibition; Potency, µM (highest dose often 130 µM), inactives show at the top dose activity change, negative = inhibition, hits mostly inhibitors; recombinant TDP1, AlphaScreen DNA substrate cleavage; AID 485290; 0.28% of 350,000 active; Q9NUW8; further: potency means the concentration at half of the fitted maximal effect; on the % scale 0 is the no-effect control and ±100 the full control effect; nearly all actives have a fitted effect of over 40% in size
Target sequence (Q9NUW8 whole entry, looked up): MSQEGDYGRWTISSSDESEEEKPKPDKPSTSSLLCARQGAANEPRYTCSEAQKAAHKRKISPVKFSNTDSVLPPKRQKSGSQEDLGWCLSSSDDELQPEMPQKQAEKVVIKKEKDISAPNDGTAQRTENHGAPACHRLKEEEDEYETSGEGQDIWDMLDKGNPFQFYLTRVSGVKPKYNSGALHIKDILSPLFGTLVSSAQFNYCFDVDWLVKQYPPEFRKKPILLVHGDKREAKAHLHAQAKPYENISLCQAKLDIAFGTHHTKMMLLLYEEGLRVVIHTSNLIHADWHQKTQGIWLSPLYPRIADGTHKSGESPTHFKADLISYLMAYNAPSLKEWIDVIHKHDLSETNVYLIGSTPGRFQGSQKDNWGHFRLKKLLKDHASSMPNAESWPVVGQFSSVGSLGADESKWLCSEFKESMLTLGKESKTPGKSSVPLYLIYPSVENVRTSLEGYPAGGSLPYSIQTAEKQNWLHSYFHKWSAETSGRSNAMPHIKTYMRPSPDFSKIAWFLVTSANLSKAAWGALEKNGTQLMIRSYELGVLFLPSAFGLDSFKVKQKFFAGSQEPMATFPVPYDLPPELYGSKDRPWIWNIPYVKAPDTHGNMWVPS
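E. coli-derived human Tdp1, 1 nM final. Cpd preinc 15 min RT; substrate 15 nM final, 5 min RT; AS bead mix 10 ug/ml final, 10 min RT. Signal loss = tyrosine-FITC cleavage. No-enzyme wells = max signal.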
DT40 TDP1 no CPT – qHTS for Inhibitors of human tyrosyl-DNA phosphodiesterase 1 (TDP1): qHTS in cells in absence of CPT; DT40 Tdp1-/- hTDP1 cells, no CPT, ATP luminescence, 48 h; Potency, µM (series often up to 46.2 µM), for inactives: at the highest dose activity change, negative = growth inhibition, hits mostly inhibitors; 15% of 420,000 active; AID 686978, 2013; further: potency means the concentration at half of the fitted maximal effect; on the % scale 0 is the no-effect control and ±100 the full control effect; nearly all actives have a fitted effect of over 55% in size
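Cells were dispensed at 400 per well, compounds added by pin tool, plates incubated ≥48 hr at 37 °C, then CellTiter-Glo added for 30 min at room temperature before luminescence reading. Line: DT40 Tdp1-/- complemented with hTDP1; camptothecin omitted.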
IL1B secr inh – blocks inflammasome-driven IL-1 beta release | 4.7% of 360,000 active | activity change, % at 57.5 µM | THP-1 LPS/ATP IL-1B secretion, AlphaLISA, 16 h; hits give low values; in the data active means activity change below about -50%; inconclusive means mostly about -30% to -49%; further: on the % scale 0 is the no-effect control and ±100 the full control effect
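THP-1 cells pretreated 1 hr with compounds (up to 57.5 uM final), then stimulated with LPS (250 ng/mL final) plus ATP (1.25 mM final); secreted IL-1B measured by AlphaLISA after 16 hr, decreased signal indicating inhibition.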
TGFb inhibitor – inhibitors of TGF-b signaling; Potency, µM (top dose mostly 46.1 µM), for the others: top-dose activity, negative = inhibition, most hits filed as inhibitors; 1.2% of 410,000 active; HepG2 CAGA-GFP TGF-b/SMAD3 reporter, GFP fluorescence, 18 h; TGF-beta stimulated, 500 pg/mL final; AID 588855; further: potency means the concentration at half of the fitted maximal effect; on the % scale 0 is the no-effect control and ±100 the full control effect; nearly all actives have a fitted effect of over 65% in size
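Using HEPG2 CAGA-GFP reporter cells at 1000 cells/well, we pinned test compounds, stimulated with recombinant TGF-beta (500 pg/mL final) and measured total well GFP after 18 h.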
* marks the source's active call; other numbers are inactive results; ? = inconclusive; nt = no result given; [ ] = remark or other dose. Hits are enriched below; roughly 18% of the tested compounds scored in any of these assays. Unless noted, the call rests on the fitted dose curve; in most records, active means well fitted curve in the direction sought with a large enough effect; inconclusive means small, poorly fitted or top-dose-only effect, or another doubt; inactive means no such curve, though single readings can be large; an effect the other way counts as inactive or inconclusive.

SMILES	HepG2 viability	TDP1 cell CPT	TDP1 inh	DT40 TDP1 no CPT	IL1B secr inh	TGFb inhibitor
CCOc1ccc(CC(=O)Nc2cccc(-c3ccc4nnc(C)n4n3)c2)cc1	-42%	?	8%	?	-12	-7%
CCn1cnc2c(Nc3ccc(CC(=O)N=C(N)N)cc3)nc(C#N)nc21	nt	nt	-3%	nt	nt	nt
COc1cccc(CN2CCCC(c3nc(C)ncc3-c3ccc(F)cc3)C2)c1OC (stereo unspecified)	nt	?	nt	21µM*	nt	nt
CCCCN(C(=O)CSc1nnc(Nc2ccc(C)c(C)c2)s1)c1c(N)n(Cc2ccccc2)c(=O)[nH]c1=O	-19%	18µM*	2%	?	-77*	?
Cc1cc(C)cc(NC(=O)c2nnn(Cc3cc(C)ccc3C)c2N)c1	-25%	21µM*	3%	?	0	?
Cc1ccc2[nH]c(=O)c(CN(c3cccc(C)c3C)S(=O)(=O)c3ccccc3)cc2c1	1%	16µM*	5%	5.8µM*	5	5%
CN(CC(=O)Nc1ccc(F)cc1)C(=O)COC(=O)c1ccc(-c2ccccc2)cc1	-11%	-22%	-7%	-6%	-7	-18%
O=S(=O)(Nc1ccccn1)c1cc(Cl)ccc1Cl	2%	1%	nt	17%	0	0%
CCOc1ccccc1NC(=O)c1ccc2[nH]c(C)c(C)c2c1	-21%	?	4%	26µM*	33	?
CSc1ccc(C(=O)N2CCc3c(cnc(C)c3CNC(=O)c3cncs3)C2)cc1	nt	0%[9.04 µM]	nt	?	nt	nt
Cc1cc(N2CCOCC2)nc2ccc(NC(=S)NCc3ccc4c(c3)OCO4)cc12	-32%	?	9%	18µM*	-12	?
O=S(=O)(Nc1ccc(NS(=O)(=O)c2ccccc2)c2ccccc12)c1ccccc1	-4%	-17%	nt	?	-5	-1%
CCc1nc2ccc(C(=O)Nc3cccc(OCC(=O)N(C)C)c3)cn2c1N(C)C(=O)c1cccc(OC)c1	-4%	?	nt	?	18	-3%
Cc1ccc(S(=O)(=O)CCC(=O)N(CCCN2CCOCC2)c2nc3ccccc3s2)cc1	-24%	2.3µM*	5%	2.9µM*	-72*	-25%
COC(=O)c1c(-c2ccc(S(C)(=O)=O)cc2)sc2ccc(OC)cc12	2%	?	1%	13µM*	-15	3%
FC(F)(F)c1ccccc1Cc1c(-c2ccc(Cl)cc2)nc2ccc(Cl)cn12	-40%	?	nt	?	20	?
CS(=O)(=O)N1CCC2(CCCN(Cc3ccc(C#N)cc3)C2)CC1	nt	-3%	nt	-16%	nt	nt
COc1ccc(OCCC(=O)OCC(=O)Nc2cccc(S(=O)(=O)N3CCCCC3)c2)cc1	-1%	?	-3%	?	-96*	16%
COc1ccc(-c2cc(C(F)(F)F)nc(SCc3cccc(C(=O)O)c3)n2)cc1	-13%	-17%	0%	-9%	-1	27%
COC(=O)c1ccc(CN2CCCC(CCC(=O)NCc3ccc(C)o3)C2)cc1 (stereo unspecified)	3%	?	4%	?	10	7%
CCc1ccc2[nH]c(=O)c(CN(Cc3ccc4c(c3)OCO4)Cc3nnnn3C3CCCC3)cc2c1	-7%	18µM*	9%	?	-66*	?
O=C(N/N=C\c1ccc(-c2cccc(Cl)c2)o1)C(=O)NC1CCCC1	-3%	-28%	5%	?	-7	0%
Cc1ccc(C)c(N(C)C(=O)Cc2c(C(=O)O)[nH]c3ccc(Cl)cc23)c1	-42%	?	0%	?	nt	-9%
O=C1CC(N2CCN(c3ccccn3)CC2)C(=O)N1CC(c1ccccc1)c1ccccc1 (stereo unspecified)	-31%	23µM*	4%	?	17	1%
COC(=O)C[C@H]1c2cc(C(F)(F)F)ccc2S(=O)(=O)N1C1CCCC1	-4%	23µM*	nt	?	-2	-11%
SMILES	HepG2 viability	TDP1 cell CPT	TDP1 inh	DT40 TDP1 no CPT	IL1B secr inh	TGFb inhibitor
Oc1ccc(C23CC4CC(CC(C4)C2)C3)cc1O	-3%	?	nt	?	?	-21%
CCc1ccc(NC(=O)CCn2cnc3ccccc3c2=O)cc1	-8%	-4%	-14%	-20%	nt	-29%
C=CCn1c(SCC(=O)N2CCN(C(=O)OCC)CC2)nc2c([nH]c3ccccc32)c1=O	-23%	?	nt	16µM*	1	-10%
O=C(Nc1ccc(F)c(Cl)c1)c1cc(C2CCCCN2C(=O)c2ccccc2)on1 (stereo unspecified)	-18%	8.2µM*	nt	6.5µM*	-12	?
O=C(NCCc1cccnc1)c1cnn(-c2ncc3c(n2)-c2ccccc2CC3)c1C1CC1	nt	6%[9.04 µM]	nt	?	nt	nt
CC(=O)NC(c1cc(Cl)c2cccnc2c1O)C1CC1 (stereo unspecified)	-60%	nt	-1%	nt	nt	1.6µM*
COC(=O)NC(/C=C/c1ccccc1)[C@]1(C(C)=O)CCCC1=O (stereo partly specified)	nt	nt	9%[21 µM]	nt	nt	nt
CO[C@@H]1COC(=O)[C@H]2CCCN2C(=O)[C@@H](C)COC(=O)[C@H](COCc2ccccc2)NC(=O)C/C=C\[C@H]1C	nt	nt	7%[21 µM]	nt	nt	nt
CCn1nnnc1Sc1nc(C)nc2scc(-c3ccccc3)c12	15%	?	nt	8.9µM*	nt	14%
COc1ccc(CCC(=O)NC2CC(=O)N(c3ccc(C)c(C)c3)C2)cc1 (stereo unspecified)	5%	-2%	-3%	-18%	nt	7%
O=C(Cn1cnc2c(NCc3ccccc3)ncnc21)NCCCN1CCCC1=O	-1%	-1%	0%[56.1 µM]	-12%	12	-23%
CSCC[C@H](NC(=O)COc1ccc(Cl)cc1)C(=O)N1CCC2(CC1)NCCc1[nH]cnc12	2%	-9%	3%	-14%	-7	7%
COc1ccccc1N1CCN(c2ncnc3c2c(-c2ccccc2)cn3-c2cccc(C)c2)CC1	4%	18µM*	3%	?	nt	-1%
Cc1ccccc1-c1nc2c(=O)n(C)c(=O)nc-2n(C)n1	1.1µM*	0.71µM*	2%	0.63µM*	nt	0.63µM*
Cc1nc(COc2ccc(C(=O)Nc3ccccc3N3CCOCC3)cc2)cs1	-21%	?	-3%[0.0935 µM]	15µM*	?	0%
O=C(NNC(=O)c1ccc(NC(=O)c2ccccc2)cc1)c1ccccc1	10%	-23%	3%	?	9	8%
